Screening results deposited in PubChem by National Center for Advancing Translational Sciences (NCATS).
Tau ThT inhib – tau fibrillization inhibition (ThT binding); P10636; recombinant tau K18 P301L, heparin-induced fibrillization, ThT fluorescence; Potency, µM (doses to about 57.4 µM), hits mostly inhibitors; 270,000 tested, 2.1% active; further: nearly all actives have a fitted effect of over 55% in size
Target sequence (P10636 561-689 P618L limits assumed): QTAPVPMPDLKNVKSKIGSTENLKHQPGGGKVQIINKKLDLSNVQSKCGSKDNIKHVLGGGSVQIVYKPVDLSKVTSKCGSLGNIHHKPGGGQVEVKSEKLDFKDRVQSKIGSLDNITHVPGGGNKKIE
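Recombinant human tau K18 fragment […] carrying P301L, 15 uM unlabeled plus 0.24 uM Alexa 594-labeled, was fibrillized with 20 uM heparin in 100 mM sodium acetate pH 7 for 6 hr at 37 C; 30 uM ThT fluorescence read after 1 hr.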
Tau FP inhib – blocks human tau fibril formation measured by polarization. P10636. K18 P301L tau heparin fibrillization, Alexa594 FP, 6 h. Potency, µM (titrated, usually from 57.7 µM), usual class: inhibitors. 280,000 tested, 0.39% active. AID 1468; further: nearly all actives have a fitted effect of over 55% in size
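FP of Alexa 594-tau after heparin (20 uM) induction. Substrate: human K18 P301L, 15 uM unlabeled, 0.24 uM labeled. Buffer 100 mM sodium acetate pH 7. 6 hr, 37 C.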
Coupling enz – counter-screen for Giardia aldolase inhibitors: coupling enzyme system; 290,000 tested, 0.67% active; AID 2472; activity change, negative = inhibition, % at 58.2 µM, hits read low; coupling enzyme system counterscreen, AmpLite Red fluorescence; in the data active means activity change below about -30%
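Final compound at 57.5 uM, incubated 10 min at RT with coupling enzyme reagent (glyceraldehyde-3-phosphate), then 20 min with substrate and AmpLite Red detection. Fluorescence read at 525/598 nm; tests interference with the coupling assay, not aldolase inhibition.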
Sfp inh – inhibitors of Bacillus subtilis Sfp phosphopantetheinyl transferase. Q9F4F7. Biochemical Sfp PPTase activity, qHTS. Potency, µM, actives largely listed as inhibitors. 310,000 tested, 3.5% active;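 further: the enzyme is Sfp with the accession as filed and its product quenches rhodamine fluorescence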
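After 15 min at room temperature with compound, 15 nM Sfp received 5 uM rhodamine-CoA plus 12.5 uM BHQ-2-ybbR (50 mM Hepes pH 7.6, 10 mM MgCl2). Rate came from the fluorescence difference over 30 min, ex 525/em 598 nm.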
Tau fluor cs – counter-screen for tau fibril formation inhibitors; tau K18 P301L (four-repeat tau fragment) Alexa594 fluorescence, heparin fibrillization; Potency, µM (titrated, usually from 57.7 µM); 280,000 tested, 0.93% active; further: nearly all actives have a fitted effect of over 55% in size
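Human K18 P301L tau (15 uM unlabeled plus 0.24 uM Alexa 594-labeled, final) in 100 mM sodium acetate pH 7 was mixed with compound and 20 uM heparin and incubated 6 hr at 37 C.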
Numbers stand for hits; 0 = inactive; ? = inconclusive; - = not tested or not shown; [ ] = another dose, or the depositor's remark. Shown are actives, neighbours in structure and some others; about 5.2% of the full set was active somewhere. Unless noted, the call rests on the fitted dose curve; in most records, active means well fitted curve in the direction sought with a large enough effect; inconclusive means small, poorly fitted or top-dose-only effect, or another doubt; inactive means no such curve, though single readings can be large; an effect the other way counts as inactive or inconclusive.

SMILES | Tau ThT inhib | Tau FP inhib | Coupling enz | Sfp inh | Tau fluor cs
CC(NC(=O)Nc1ccc(O)cc1)(C(F)(F)F)C(F)(F)F | 22µM | ? | -33 | 0 | ?
O=C1NC(=Nc2ccccc2)/C(=C/c2ccco2)S1 | 22µM | 0 | 0 | 22µM | ?
O=C(NN=C1c2ccccc2-c2ccccc21)c1ccccc1 | 22.4µM | ? | 0 | ? | 0
COc1ccc(Nc2cc(C(=O)NCCCN(C)Cc3ccccc3)c3ccccc3n2)cc1 | ? | ? | - | - | 13µM[quencher]
O=C(Nc1ccc(N2CCCC2)cc1)C(Cl)c1ccccc1 (stereo not drawn) | 25µM | 32µM | 0 | 45µM | ?
COc1ccc(NC(=O)CSc2nc3ccccc3c(=O)n2CCNC(C)=O)c(OC)c1 | 0 | 0 | 0 | 25µM | 0
CCc1ccccc1NC(=O)C(=O)NCC(c1cccnc1)N1CCN(c2ccccc2F)CC1 (stereo not drawn) | 0 | 0 | - | - | 0
COc1cc(NC(=O)CSc2nc(C)c(C(=O)Nc3ccccc3)c(-c3ccc(OC)c(OC)c3)c2C#N)c(OC)cc1Cl | 0 | 0 | - | - | 0
COC(=O)COc1ccc(-c2ccccc2)cc1C=O | ? | 0 | 0 | 79µM | 0
COc1ccc(N=C2C(=Nc3ccc(OC)cc3)N(c3ccc(OC)cc3)C(=S)N2C(=O)c2ccc(OC)cc2)cc1 | 28µM | 0 | 0 | 0 | 0
CCn1c(C(=O)N2CCC(C(=O)N3CCN(c4cccc(C)c4C)CC3)CC2)cc2sccc21 | ? | 0 | - | - | 0
Cc1sc(N)nc1-c1ccccc1 | 0 | 0 | 0 | 0 | 0
N#Cc1nc(-c2ccccc2)oc1NCC1CCCO1 (stereo not drawn) | 0 | 0 | 0 | 0 | 0
CN1Cc2c(N)cccc2[C@H](c2ccccc2)C1 | - | - | 0 | 0 | -
CCOc1ccc(NC(=O)CSc2cn(CC(=O)N3CCOCC3)c3ccccc23)cc1 | 0 | 0 | - | - | 0
COc1cccc(-c2ccc3c(N)c(C(=O)Nc4ccccc4C)sc3n2)c1 | ? | 0 | - | - | 8.91µM[quencher]
Cc1cc(C)cc(NC(=O)C2CCN(c3nccs3)CC2)c1 | 0 | 0 | 0 | 89µM | 0
COc1ccc(C(=O)N2CCC3(CCN(CC(C)C)CC3)CC2)cc1 | - | - | 0 | 0 | -
Cc1nnc(N/N=C/c2ccc([N+](=O)[O-])cc2)n1N | ? | 0 | -45 | 0 | 0
CCOC(=O)C1CCN(C(=O)C2CCN(c3nnc(C)c4c(C)n(-c5ccccc5)nc34)CC2)CC1 | 0 | 0 | - | - | 0
FC(F)(F)c1cnc(Sc2nc3nccc(-c4ccc(Cl)cc4)n3n2)c(Cl)c1 | 0 | 0 | -55 | 0 | 0
Cc1ccc(/C=C/C(=O)OCc2nc(N)nc(Nc3ccccc3C)n2)o1 | 0 | 0 | 0 | 79µM | 0
CCOC(=O)/C=C/C(=O)OCC(=O)Nc1ccc(OC)c(Cl)c1 | ? | 0 | 0 | 0 | 0
CCC(O)c1nc2ccccc2n1Cc1cccc(Cl)c1 (stereo not drawn) | 0 | 0 | - | - | 0
O=C(O)CSc1cccc2cccnc12 | 0 | 0 | 0 | 56µM | 0
SMILES | Tau ThT inhib | Tau FP inhib | Coupling enz | Sfp inh | Tau fluor cs
COc1cc(/C=C2\SC(=S)N(C(C(=O)O)c3ccccc3)C2=O)ccc1O (stereo not drawn) | 7.1µM | 0 | 0 | ? | 0
CC(C)C[C@@H](/C=C/S(C)(=O)=O)NC(=O)[C@H](CC(C)C)NC(=O)[C@H](CC(C)C)NC(=O)OCc1ccccc1 | 0 | 0 | - | 0 | 0
Cc1cc(OC(C)C(=O)N(Cc2ccco2)Cc2ccco2)cc(C)c1Cl (stereo not drawn) | ? | 0 | - | - | 0
CC(C)CCNC(=O)CN1C(=O)c2cccnc2Oc2ccccc21 | 0 | 0 | - | - | 0
CCOC(=O)c1sc(NC(=O)c2cc3nc(-c4ccccc4)cc(C(F)(F)F)n3n2)c(C(=O)OCC)c1C | 0 | 0 | - | - | 0
Cn1c(=O)n(CCc2ccccc2)c(=O)c2c1nc1n2CCN1c1ccc(Cl)cc1 | 0 | 0 | - | - | 0
c1ccc(Oc2nc(-c3ccccn3)nc3ccccc23)cc1 | ? | 0 | 0 | ? | 0
CN(C)c1cc(Cl)c2nonc2c1N | 25µM | ? | -30 | 89µM | ?
Cn1cnnc1Sc1ccc(C(=O)OCC(=O)Nc2cc(Cl)cc(Cl)c2)cc1[N+](=O)[O-] | ? | 0 | 0 | 0 | 13µM[quencher]
COc1cc(C2c3c(oc4ccccc4c3=O)C(=O)N2c2nnc(C(C)C)s2)cc(OC)c1OC (stereo not drawn) | 0 | 0 | - | - | 0
Cc1ccc(C)c(C2NC(=O)c3ccccc3N2)c1 (stereo not drawn) | 0 | 0 | 0 | 0 | 0
CN(C)c1ccc(/C=C(\C#N)C(=O)c2ccccc2)cc1 | ? | 0 | 0 | 0 | ?
S=c1[nH]cnc2sc(Nc3ccccc3)nc12 | ? | ? | 0 | 2.2µM | 0
CCOc1ccc(C2C(C(=O)Nc3ccccc3)=C(C)N=c3s/c(=C/c4cccc(OCC(=O)O)c4)c(=O)n32)cc1 (stereo not drawn) | 0 | 0 | 0 | 79µM | 0
Cc1ccc(Nc2c(-c3ccc(C)o3)nc3ncccn23)cc1 | ? | 0 | 0 | 11.2µM | 0
CC(C)(C)c1ccc(OC(=O)Nc2ccc(O)c(C(=O)O)c2)cc1 | ? | 0 | 0 | 50µM | ?
COC(=O)c1ccc(NC(=O)CSc2ncc3c(n2)-c2cc(Cl)ccc2N(Cc2ccccc2)S3(=O)=O)cc1 | 0 | 16µM | - | - | ?
COc1ccc(CCNC(=S)N2CCC(C(N)=O)CC2)cc1 | 0 | 0 | 0 | 56µM | 0
CCN(CC)c1ccc(/C=C2\C(=O)c3ccc(C(=O)O)cc3C2=O)cc1 | 2µM | ? | 0 | 0 | 0
N#C/C(=C\c1ccc(-c2ccc([N+](=O)[O-])cc2)o1)C(=O)Nc1nc(-c2cccs2)cs1 | 2.2µM | 0 | 0 | 0 | ?
Cc1cccc(NC(=O)CN2C(=O)S/C(=C\c3cc(C)n(C)c3C)C2=O)c1 | ? | 0 | 0 | 56µM | ?
Cc1nc2cc(NS(=O)(=O)c3ccc(Br)cc3)ccc2n1C | 0 | 0 | 0 | 0 | 0
CCOC(=O)c1csc(N)c1-c1ccc([N+](=O)[O-])cc1 | - | 0 | 0 | 50µM | ?
O=C(CCCc1ccccc1)N1CCN(C2CCCCC2)CC1 | - | - | 0 | 0 | -
COc1ccc(-c2nc(CN3CCC(C(=O)NCCCOC(C)C)CC3)c(C)o2)cc1OC | 0 | 0 | - | - | 0
SMILES | Tau ThT inhib | Tau FP inhib | Coupling enz | Sfp inh | Tau fluor cs
Clc1cccc(-c2ccc(CNCCSc3nnnn3-c3ccccc3)o2)c1 | 0 | 0 | - | - | 0
CC1CN(CCCCOc2ccc3ccccc3c2)CC(C)O1 (stereo not drawn) | 0 | 0 | 0 | 0 | 0
COc1cccc(OC(=O)CSc2nnc(-c3cccs3)o2)c1 | 0 | 0 | - | - | 0
O=c1[nH][nH]c(=S)n1C1CCCCC1 | 32µM | ? | -39 | 2.8µM | 0
Cc1cc(SCC(=O)N/N=C/c2ccc(O)c(O)c2)nc2ccccc12 | - | - | 0 | 0 | -
C/C=C\C=C/C(=O)Nc1cccc(C2=NOC3(C2)C[C@@H](C(N)=O)N(C(=O)/C=C/C=C\C)C3)c1 (stereo partly drawn) | 25µM | ? | 0 | 3.5µM | 0
C/C=C/c1ccc2oc(-c3ccc(O)cc3)c(C)c2c1 | 18µM | ? | 0 | 0 | 14µM[quencher]
O=C(NN1CCOCC1)c1ccc(Cl)c([N+](=O)[O-])c1 | - | - | 0 | 0 | -
